Results filed as inconclusive are left out. Entries that show only a call come without a potency. The source made the active and inactive calls. Calls come from the whole dose curve; as a rule, active = well fitted cell-killing curve with a large enough effect; inconclusive = small, poorly fitted or top-dose-only effect, or effect the other way; inactive = no such curve, though single readings can be large or run the other way.
Assay: qHTS of pediatric cancer cell lines to identify multiple opportunities for drug repurposing: Confirmatory screen for OHS-50 cells (AID 1347128);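 note: compound exposure lasted 48 h at 37 degrees C; nearly all actives have a fitted effect of over 55% in size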
Settings: OHS-50 osteosarcoma cells viability; series mostly up to 45.9 µM
Text: Drug repurposing or repositioning has been offered as a strategy for drug development in oncology programs. This approach has special potential for childhood cancers and other rare or orphan diseases, where the expected return on new drug development has been a disincentive to pharmaceuticals.
In this project we exploit the poly-pharmacology of drugs to discover new indications via phenotypic screening of a panel of 19 well-characterized cell lines derived from solid tumors seen in children and adolescents. The goal is to identify approved drugs with previously unrecognized anticancer properties that has the potential to reveal new mechanisms and biological processes involved in carcinogenesis or drug resistance. We employed a titration-based paradigm (quantitative high-throughput screening or qHTS), where all compounds were tested at multiple concentrations for their effect on cell viability. Concentration-response curves (CRCs) were derived directly from the primary screen, and both potency and efficacy values were used to identify compounds with robust bioactivity profiles. We screened the NIH Chemical Genomics Center (NCGC) Pharmaceutical Collection (NPC) and Mechanism Interrogation Plate (MIPE) small molecule collections of approved and investigational compounds against these cell lines; and measured metabolically active cells after 48 hours of compound treatment as a proxy for cell viability.
Assay Submitter: Nathalia J. Martinez, National Center for Advancing Translational Sciences, National Institutes of Health, Rockville, MD, USA; email: natalia.martinez@nih.gov
[1] Shen, M et al. Quantitative high-throughput phenotypic screening of pediatric cancer cell lines identifies multiple opportunities for drug repurposing. Oncotarget 2017 Dec 19;9(4):4758-4772. PMID 29435139.
The cells were obtained from University of North Carolina (UNC), Pediatric Preclinical Testing Program (PPT), and Coriell Institute (CI).
qHTS cell viability assay:
Cells were assayed in growth media at a density of 500-1,000 cells/well. Five microliters of cells were dispensed into 1,536-well, white, solid-bottom, TC-treated plates (Greiner Bio One) using a multidrop dispenser and incubated at 37 degrees C, 5% CO2, under a humidified atmosphere for 5 hours. Twenty-three nanoliters of compounds and controls (neutral control DMSO or positive control bortezomib at final concentration of 2.3 µM) were subsequently transferred by Kalypsys pintool. For primary screens, the MIPE collection was tested at 11-point dilutions (final concentrations range from 0.78 nM to 46 µM) and the NPC collection at 8-point dilutions (final concentrations range from 0.59 nM to 46 µM). Compounds tested in follow-up screens were assayed at 11-point dilutions. Cells were incubated for 48 hours, followed by addition of 3 µL of CellTiter-Glo (Promega). After a 15 min incubation at room temperature, samples were analyzed for luminescence intensity using a ViewLux High-throughput CCD imager equipped with clear filters.
In the case of `CCC1(c2ccccc2)C(=O)NCNC1=O`, the Potency is reported as “inactive”. For `NC12CC3CC(CC(C3)C1)C2`, the Potency was “inactive”. With `CCCCc1oc2ccccc2c1C(=O)c1cc(I)c(OCCN(CC)CC)c(I)c1` the Potency was 44700 nM (active). With `CN(Cc1cnc2nc(N)nc(N)c2n1)c1ccc(C(=O)N[C@@H](CCC(=O)O)C(=O)O)cc1` the Potency was 13.1 nM (active). For `O=C(Nc1ccc([N+](=O)[O-])cc1Cl)c1cc(Cl)ccc1O`, the Potency was 1620 nM (active). For `O=C1c2c(O)ccc(O)c2C(=O)c2c(NCCNCCO)ccc(NCCNCCO)c21`, the Potency was 2330 nM (active). In the case of `Clc1ccc(C(c2ccccc2Cl)C(Cl)Cl)cc1` (configuration not stated), the Potency is reported as “inactive”. For `CC[C@@]1(O)C(=O)OCc2c1cc1n(c2=O)Cc2cc3c(CN(C)C)c(O)ccc3nc2-1`, the Potency was 329 nM (active). In the case of `CS(=O)(=O)Nc1ccc([N+](=O)[O-])cc1Oc1ccccc1`, the Potency is reported as “inactive”. In the case of `COC(=O)Nc1nc2ccc(C(=O)c3cccs3)cc2[nH]1`, the Potency is reported as 208 nM (active). In the case of `NC(=O)NO`, the Potency is reported as “inactive”. For `CC(C)Cc1ccc(C(C)C(=O)O)cc1` (configuration not stated), the Potency was “inactive”.
Potency is the fitted concentration of half-maximal effect.
